From PubChem BioAssay (NCATS)
Results filed as inconclusive are left out. The source made the active and inactive calls. Unless noted, the call rests on the fitted dose curve; in most records, active means well fitted curve in the direction sought with a large enough effect; inconclusive means small, poorly fitted or top-dose-only effect, or another doubt; inactive means no such curve, though single readings can be large; an effect the other way counts as inactive or inconclusive.

Tests used:
CP260 = test: qHTS profiling for inhibitors of Plasmodium falciparum proliferation (AID 504749); further: nearly all actives have a fitted effect of over 60% in size; further: potency means the concentration at half of the fitted maximal effect; settings: P. falciparum in erythrocytes, SYBR Green DNA, 72 h; series mostly up to 28.7 µM
How it was run: (§1)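 Infected RBCs, 0.3% parasitemia/2.5% Hct final; cpd 72 h, 37 C, 5% CO2; lysis buffer with saponin/triton/SYBR Green I, o/n RT dark; FI 485/535; norm. to artemisinin (0.29 uM) and DMSO.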

GB4 = test: as above; settings: P. falciparum in erythrocytes, SYBR Green DNA, 72 h; series mostly up to 28.7 µM
How it was run: as §1

W2 = test: as above; settings: P. falciparum in erythrocytes, SYBR Green DNA, 72 h; series mostly up to 12.8 µM
How it was run: as §1

[1] = molecular target: Cytochrome P450 2C19 (Homo sapiens) (UniProt P33261); test: qHTS Assay for Inhibitors and Substrates of Cytochrome P450 2C19 (AID 899); settings: recombinant CYP2C19, luciferin-H EGE luminescence; series mostly up to 57.1 µM; further: nearly all actives have a fitted effect of over 60% in size; further: potency means the concentration at half of the fitted maximal effect
How it was run: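 Reactions contain 5nM enzyme, 10uM Luciferin-H EGE (KM) and 50mM KPO4; compound preincubates 10 min at 37C, NADPH regeneration starts turnover for 60 min. Luminescence after detection reagent gives activity.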

[2] = molecular target: DNA dC->dU-editing enzyme APOBEC-3G (Homo sapiens) (UniProt Q9HC16); test: qHTS for inhibitors of Vif-A3G interactions: Validation (AID 588379); settings: Vif-A3G protein interaction assay; series mostly up to 46.1 µM; further: 0% is about no effect
How it was run: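 HeLa cells stably expressing Vif and A3G-eYFP, 700 cells/well, incubated overnight at 37 deg C, then exposed to compound overnight at 37 deg C. Inhibition of Vif-mediated degradation read as increased yellow fluorescence (Ex 488/Em 500-530) by laser-scanning cytometry.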

[3] = molecular target: Estrogen receptor (Homo sapiens) (UniProt P03372); test: qHTS assay for small molecule agonists of estrogen receptor alpha signaling (AID 588514; calls by dose curve;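 further: 0% = vehicle only and 100% = reference agonist; nearly all actives have a fitted effect of over 70% in size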); settings: ER-alpha-UAS-bla HEK293, beta-lactamase ratio, 18 h; series mostly up to 76.8 µM
How it was run: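 Cells were plated at 5000/well, incubated 4 hrs at 37 C, dosed with compound titration series, incubated 18 hrs at 37 C, loaded with CCF4 dye for 2 hrs at RT, then fluorescence was read.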

[4] = molecular target: Peroxisome proliferator-activated receptor delta (Homo sapiens) (UniProt Q03181); test: qHTS assay for small molecule agonists of peroxisome proliferator-activated receptor delta signaling (AID 588534; calls by dose curve;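 further: 0% = DMSO basal wells and 100% = positive control agonist at 10 µM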); settings: HEK293T PPARdelta-UAS-bla, beta-lactamase ratio, 18 h; series mostly up to 76.7 µM
How it was run: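 Fluorescence from CCF4 substrate cleavage by beta-lactamase reporter, read 2 hrs at RT, measured agonist activity. Compounds were tested with 18 hrs exposure at 37 C. Concentration-response data fitted to Hill equation.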

[5] = molecular target: Peroxisome proliferator-activated receptor gamma (Homo sapiens) (UniProt P37231); test: qHTS assay for small molecule agonists of peroxisome proliferator-activated receptor gamma signaling (AID 588536; active means well fitted curve in the direction sought with a large enough effect in the signal ratio, with a control signal flat, not every such curve was filed as active; the % refers to the signal ratio;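 further: 0% = DMSO basal wells and 100% = rosiglitazone at 2 µM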); settings: HEK293 PPARg-UAS-bla, beta-lactamase ratio, 16 h, percent of rosiglitazone response, DMSO as zero; series mostly up to 76.7 µM
How it was run: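 HEK293 UAS-bla reporter line, 1% charcoal/dextran FBS; titration, 16 h, 37 C; CCF4 loading 2 h RT; fluorescence 460/530 nm. Normalized to rosiglitazone 2 uM = 100%, DMSO = 0%.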

[6] = molecular target: Vitamin D3 receptor (Homo sapiens) (UniProt P11473); test: qHTS assay for small molecule agonists of vitamin D receptor signaling (AID 588543; calls by dose curve;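 further: 0% = DMSO basal and 100% = reference agonist control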); settings: HEK293T VDR-UAS-bla, beta-lactamase ratio, 16 h; series mostly up to 76.8 µM
How it was run: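 Measured: β-lactamase reporter activity (CCF4, 405 nm excitation, 460/530 nm emission) in HEK293T VDR-UAS-bla cells after 16 h compound exposure at 37 °C. Normalization against 50 nM 1α,25-dihydroxyvitamin D3 and DMSO; Hill-fit EC50.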

[7] = qHTS assay for small molecule agonists of retinoid X receptor alpha signaling (AID 588544; calls by dose curve;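 on activation: 0% = DMSO basal wells and 100% = reference agonist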); settings: HEK293T RXRa-UAS-bla, beta-lactamase reporter, 18 h; 530 nm emission
[8] = molecular target: Retinoic acid receptor RXR-alpha (Homo sapiens) (UniProt P19793); test: as above; settings: HEK293T RXRa-UAS-bla, beta-lactamase reporter, 18 h; series mostly up to 76.7 µM
[9] = molecular target: Thyroid hormone receptor beta (Homo sapiens) (UniProt P10828); test: qHTS assay for small molecule agonists of thyroid hormone receptor beta signaling (AID 588545; calls by dose curve;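 further: 0% = DMSO only and 100% = 10 nM T3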); settings: TR-UAS-bla GripTite HEK 293, beta-lactamase ratio, agonist mode, 18 h, percent of T3 response, DMSO as zero; series mostly up to 76.7 µM
How it was run: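 Compounds were tested as agonists in TR-UAS-bla-GripTite HEK 293 cells. After 18 hrs at 37 C, CCF4 substrate was added and fluorescence read after 2 hrs at room temperature.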

[10] = molecular target: Thyroid hormone receptor beta (Homo sapiens) (UniProt P10828); test: qHTS assay for small molecule antagonists of thyroid hormone receptor beta signaling (AID 588547; active means well fitted inhibition curve with a large enough effect in the signal ratio, with a control signal flat, not every such curve was filed as active; the % refers to the signal ratio;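 further: cells stimulated with 0.4 nM T3 agonist during compound exposure; on the % scale 0 is the no-effect control and ±100 the full control effect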); settings: TR-UAS-bla HEK293, beta-lactamase ratio, antagonist mode, 18 h
How it was run: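 Inhibition of T3-driven (0.4nM final) beta-lactamase reporter activity was measured over 0.59 nM to 92 uM compound after 18 h at 37 C. The cells were GripTite HEK293 TR-UAS-bla in charcoal/dextran-stripped serum, with CCF4 ratio read-out and IC50 from Hill fits.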

[11] = qHTS assay for small molecule agonists of the antioxidant response element (ARE) signaling pathway (AID 651741; active means well fitted activation curve with a large enough effect in the signal ratio; the % refers to the signal ratio; further: % of control where 0% means no effect); settings: HepG2 ARE-bla reporter, beta-lactamase FRET ratio, 16 h; series mostly up to 96 µM
How it was run: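 Quantitative HTS in HepG2 cells stably expressing an ARE-beta-lactamase reporter; 16 h compound exposure at 37 C, followed by 2 h room-temperature incubation with LiveBLAzer B/G FRET substrate and fluorescence measurement.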

[12] = qHTS assay for small molecule activators of the nuclear factor-kappa B (NF-kB) signaling pathway (AID 651749; active means well fitted activation curve with a large enough effect in the signal ratio; the % refers to the signal ratio; further: % of control where 0% means no effect); settings: NF-kB-bla ME-180 cells, beta-lactamase FRET ratio, 16 h; activation: stronger effect = higher value
How it was run: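 Readout: beta-lactamase reporter driven by an NF-kB response element, detected fluorescently as loss of FRET. Cells were the ME-180 line, treated 16 hr at 37C with pin-transferred compound.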

[13] = qHTS assay for environmental chemicals that activate the Aryl hydrocarbon Receptor (AhR) signaling pathway (AID 651777); settings: 1A2-DRE human hepatoma cells, luciferase, 24 h; activation: stronger effect = higher value; further: % of control where 0% means no effect; nearly all actives have a fitted effect of over 15% in size
How it was run: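 Concentration–response screening used 1,200 1A2-DRE cells per well, 24 hr compound exposure (37 C, 5% CO2), and One-Glo luminescence as the AhR-driven CYP1A2 reporter signal.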

[14] = molecular target: Peroxisome proliferator-activated receptor alpha (Homo sapiens) (UniProt Q07869); test: qHTS assay for small molecule agonists of the peroxisome proliferator-activated receptor alpha (PPARalpha) signaling pathway (AID 651778); settings: PathHunter PPARalpha complementation, chemiluminescence, 6 h; stronger effect = higher value; further: % of control where 0% means no effect
How it was run: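 Chemiluminescence from complemented enzyme reported PPARalpha activation in cells after 6 hr of compound treatment at 37 C. The detection reagent was incubated for 60 min at room temperature, and compounds were scored as agonists.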

[15] = qHTS assay for cell viability of the p53RE-bla HCT-116 cell line (AID 743292); settings: p53RE-bla HCT-116 viability, ATP luminescence, 16 h; series mostly up to 95 µM; further: on the % scale 0 is the no-effect control and ±100 the full control effect; nearly all actives have a fitted effect of over 55% in size
How it was run: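 Compound-exposed HCT-116 (p53RE-bla) cells, 4,000 per well, were kept 16 h at 37 C following a 5 h preincubation. Cell number was estimated from total ATP by CellTiter-Glo luminescence read after 30 min at room temperature.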

[16] = molecular target: Nuclear receptor subfamily 1 group I member 2 (Rattus norvegicus) (UniProt Q9R1A7); test: qHTS assay for small molecule activators of the rat pregnane X receptor (rPXR) signaling pathway (AID 651751; call rule not given here; further: 0% is about no effect); settings: rPXR reporter cells, luciferase (One-Glo), 24 h
[17] = qHTS assay for small molecule agonists of the antioxidant response element (ARE) signaling pathway measured by Nrf2-dependant transcriptional activity (AID 720636; active means well fitted curve in the direction sought with a large enough effect in the repeat runs; an effect the other way counts as inactive or inconclusive;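 further: HepG2 cells with an ARE-driven luciferase reporter; % of control where 0% means no effect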); settings: ARE-luc HepG2, Nrf2 luciferase reporter, 16 h; series mostly up to 92.4 µM
How it was run: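 Attachment 6 hr at 37 C, then compound versus DMSO vehicle for 16 hr in ARE-luc HepG2 cells (1% dialyzed FBS); luminescence recorded 30 min after ONE-Glo addition at room temperature.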

Sequence of Nuclear receptor subfamily 1 group I member 2 (Rattus norvegicus) (Q9R1A7 whole entry, looked up): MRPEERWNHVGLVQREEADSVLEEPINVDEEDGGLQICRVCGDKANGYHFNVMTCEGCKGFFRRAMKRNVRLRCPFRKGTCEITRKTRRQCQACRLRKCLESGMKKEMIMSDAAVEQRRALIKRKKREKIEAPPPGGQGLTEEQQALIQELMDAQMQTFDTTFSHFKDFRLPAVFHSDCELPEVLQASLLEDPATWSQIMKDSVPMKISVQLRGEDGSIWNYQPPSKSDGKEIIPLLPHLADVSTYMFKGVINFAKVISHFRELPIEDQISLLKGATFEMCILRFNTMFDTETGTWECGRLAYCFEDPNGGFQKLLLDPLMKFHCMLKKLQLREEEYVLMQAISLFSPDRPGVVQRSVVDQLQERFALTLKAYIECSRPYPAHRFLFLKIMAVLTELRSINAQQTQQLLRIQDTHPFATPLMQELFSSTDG
Sequence of Cytochrome P450 2C19 (Homo sapiens) (P33261 whole entry, looked up): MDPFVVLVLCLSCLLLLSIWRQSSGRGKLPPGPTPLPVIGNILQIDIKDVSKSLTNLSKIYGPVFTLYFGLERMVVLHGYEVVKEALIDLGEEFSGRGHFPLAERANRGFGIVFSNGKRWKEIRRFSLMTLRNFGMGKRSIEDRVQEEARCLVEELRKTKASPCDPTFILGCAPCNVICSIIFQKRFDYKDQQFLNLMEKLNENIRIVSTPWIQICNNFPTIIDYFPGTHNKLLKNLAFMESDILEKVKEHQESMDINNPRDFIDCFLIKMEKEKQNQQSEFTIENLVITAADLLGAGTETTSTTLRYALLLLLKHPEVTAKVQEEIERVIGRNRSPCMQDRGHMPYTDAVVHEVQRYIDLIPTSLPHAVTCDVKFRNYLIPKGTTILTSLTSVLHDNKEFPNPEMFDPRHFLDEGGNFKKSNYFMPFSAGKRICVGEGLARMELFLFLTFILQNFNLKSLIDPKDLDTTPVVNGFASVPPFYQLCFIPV
Sequence of Peroxisome proliferator-activated receptor alpha (Homo sapiens) (Q07869 whole entry, looked up): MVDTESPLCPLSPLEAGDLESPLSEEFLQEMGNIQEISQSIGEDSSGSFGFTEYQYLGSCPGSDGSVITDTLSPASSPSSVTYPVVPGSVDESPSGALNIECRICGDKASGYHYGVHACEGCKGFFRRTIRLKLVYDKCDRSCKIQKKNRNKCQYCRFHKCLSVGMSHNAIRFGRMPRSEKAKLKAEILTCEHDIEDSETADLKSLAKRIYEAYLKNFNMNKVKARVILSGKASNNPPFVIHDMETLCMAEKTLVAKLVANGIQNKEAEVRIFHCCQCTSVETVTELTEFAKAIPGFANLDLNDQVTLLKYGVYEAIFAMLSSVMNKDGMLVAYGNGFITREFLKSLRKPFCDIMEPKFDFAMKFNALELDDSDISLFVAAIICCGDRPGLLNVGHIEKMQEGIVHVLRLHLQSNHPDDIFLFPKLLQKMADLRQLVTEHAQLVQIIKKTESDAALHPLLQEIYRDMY
Sequence of Vitamin D3 receptor (Homo sapiens) (P11473 whole entry, looked up): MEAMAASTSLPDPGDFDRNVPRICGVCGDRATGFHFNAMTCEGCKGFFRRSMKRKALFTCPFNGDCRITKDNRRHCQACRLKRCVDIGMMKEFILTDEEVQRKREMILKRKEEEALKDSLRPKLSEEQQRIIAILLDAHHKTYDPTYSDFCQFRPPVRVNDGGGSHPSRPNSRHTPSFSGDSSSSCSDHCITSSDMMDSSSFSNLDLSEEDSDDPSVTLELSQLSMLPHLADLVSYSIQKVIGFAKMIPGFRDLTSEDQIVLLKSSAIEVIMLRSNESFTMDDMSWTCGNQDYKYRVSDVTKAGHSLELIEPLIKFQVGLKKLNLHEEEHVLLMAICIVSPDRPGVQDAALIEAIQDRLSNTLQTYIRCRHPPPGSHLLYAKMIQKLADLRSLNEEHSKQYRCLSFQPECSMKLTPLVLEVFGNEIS
Sequence of Peroxisome proliferator-activated receptor delta (Homo sapiens) (Q03181 whole entry, looked up): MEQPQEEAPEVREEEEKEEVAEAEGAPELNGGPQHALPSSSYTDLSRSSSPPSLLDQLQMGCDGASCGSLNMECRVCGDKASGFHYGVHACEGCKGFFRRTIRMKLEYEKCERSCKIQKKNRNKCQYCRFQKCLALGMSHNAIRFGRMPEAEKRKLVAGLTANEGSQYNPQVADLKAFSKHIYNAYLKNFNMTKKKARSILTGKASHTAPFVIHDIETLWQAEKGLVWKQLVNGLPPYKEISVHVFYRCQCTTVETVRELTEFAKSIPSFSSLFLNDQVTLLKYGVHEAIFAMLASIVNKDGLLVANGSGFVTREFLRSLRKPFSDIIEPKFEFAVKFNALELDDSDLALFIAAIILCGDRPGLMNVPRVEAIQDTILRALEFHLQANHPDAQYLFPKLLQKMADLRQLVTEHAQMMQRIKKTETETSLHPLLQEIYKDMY
Sequence of Peroxisome proliferator-activated receptor gamma (Homo sapiens) (P37231 whole entry, looked up): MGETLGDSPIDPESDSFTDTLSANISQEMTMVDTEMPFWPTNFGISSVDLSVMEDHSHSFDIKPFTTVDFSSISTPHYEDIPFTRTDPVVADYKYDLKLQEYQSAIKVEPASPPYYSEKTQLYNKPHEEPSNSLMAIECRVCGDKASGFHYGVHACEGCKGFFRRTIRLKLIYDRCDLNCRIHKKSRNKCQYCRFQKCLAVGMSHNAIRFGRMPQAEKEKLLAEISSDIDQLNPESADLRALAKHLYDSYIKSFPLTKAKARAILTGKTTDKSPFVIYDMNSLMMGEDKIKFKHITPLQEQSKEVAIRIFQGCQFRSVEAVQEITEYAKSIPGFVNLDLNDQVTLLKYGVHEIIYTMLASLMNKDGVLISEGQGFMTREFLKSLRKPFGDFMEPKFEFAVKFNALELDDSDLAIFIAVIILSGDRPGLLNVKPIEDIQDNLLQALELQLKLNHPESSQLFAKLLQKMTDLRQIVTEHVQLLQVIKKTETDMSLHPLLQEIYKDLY
Sequence of Estrogen receptor (Homo sapiens) (P03372 whole entry, looked up): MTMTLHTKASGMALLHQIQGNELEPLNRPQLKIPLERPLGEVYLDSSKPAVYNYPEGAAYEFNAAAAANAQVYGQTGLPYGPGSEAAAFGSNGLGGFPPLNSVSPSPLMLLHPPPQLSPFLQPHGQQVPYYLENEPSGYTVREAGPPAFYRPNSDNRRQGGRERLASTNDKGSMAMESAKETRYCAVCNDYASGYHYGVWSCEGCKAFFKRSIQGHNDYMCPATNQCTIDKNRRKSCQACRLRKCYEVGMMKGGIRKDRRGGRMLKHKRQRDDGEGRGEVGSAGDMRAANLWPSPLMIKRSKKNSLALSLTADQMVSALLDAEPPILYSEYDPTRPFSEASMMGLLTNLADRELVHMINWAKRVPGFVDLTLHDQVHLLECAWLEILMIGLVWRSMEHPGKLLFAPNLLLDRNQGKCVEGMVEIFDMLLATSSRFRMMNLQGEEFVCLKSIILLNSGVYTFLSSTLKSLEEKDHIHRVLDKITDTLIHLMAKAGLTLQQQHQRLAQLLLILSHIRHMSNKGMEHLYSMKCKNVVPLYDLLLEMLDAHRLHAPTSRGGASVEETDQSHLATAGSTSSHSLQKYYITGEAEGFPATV
Sequence of Thyroid hormone receptor beta (Homo sapiens) (P10828 whole entry, looked up): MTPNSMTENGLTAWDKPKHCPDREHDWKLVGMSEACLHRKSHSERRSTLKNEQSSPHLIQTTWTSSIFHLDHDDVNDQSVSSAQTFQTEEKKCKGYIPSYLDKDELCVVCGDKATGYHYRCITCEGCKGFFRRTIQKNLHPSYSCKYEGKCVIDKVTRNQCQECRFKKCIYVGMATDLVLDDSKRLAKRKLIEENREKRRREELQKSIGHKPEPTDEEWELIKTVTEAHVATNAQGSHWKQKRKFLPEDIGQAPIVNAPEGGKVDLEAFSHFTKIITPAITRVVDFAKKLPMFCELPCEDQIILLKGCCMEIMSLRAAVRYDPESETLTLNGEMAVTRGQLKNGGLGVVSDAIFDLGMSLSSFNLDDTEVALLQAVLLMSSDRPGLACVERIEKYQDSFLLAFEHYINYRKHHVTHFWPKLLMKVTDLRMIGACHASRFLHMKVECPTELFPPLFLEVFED
Sequence of Retinoic acid receptor RXR-alpha (Homo sapiens) (P19793 whole entry, looked up): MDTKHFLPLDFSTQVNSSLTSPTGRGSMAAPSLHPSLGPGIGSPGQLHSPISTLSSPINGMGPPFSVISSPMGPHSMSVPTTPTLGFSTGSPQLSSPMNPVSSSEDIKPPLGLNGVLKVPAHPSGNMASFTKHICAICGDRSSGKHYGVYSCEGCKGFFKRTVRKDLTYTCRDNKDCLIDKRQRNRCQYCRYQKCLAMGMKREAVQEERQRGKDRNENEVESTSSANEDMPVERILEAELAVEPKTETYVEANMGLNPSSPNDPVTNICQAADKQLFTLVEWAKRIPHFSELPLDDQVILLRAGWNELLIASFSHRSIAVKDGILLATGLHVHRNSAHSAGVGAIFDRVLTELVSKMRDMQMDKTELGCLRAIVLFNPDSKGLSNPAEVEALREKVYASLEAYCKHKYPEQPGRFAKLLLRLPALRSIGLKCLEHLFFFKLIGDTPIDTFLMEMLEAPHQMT
Sequence of DNA dC->dU-editing enzyme APOBEC-3G (Homo sapiens) (Q9HC16 whole entry, looked up): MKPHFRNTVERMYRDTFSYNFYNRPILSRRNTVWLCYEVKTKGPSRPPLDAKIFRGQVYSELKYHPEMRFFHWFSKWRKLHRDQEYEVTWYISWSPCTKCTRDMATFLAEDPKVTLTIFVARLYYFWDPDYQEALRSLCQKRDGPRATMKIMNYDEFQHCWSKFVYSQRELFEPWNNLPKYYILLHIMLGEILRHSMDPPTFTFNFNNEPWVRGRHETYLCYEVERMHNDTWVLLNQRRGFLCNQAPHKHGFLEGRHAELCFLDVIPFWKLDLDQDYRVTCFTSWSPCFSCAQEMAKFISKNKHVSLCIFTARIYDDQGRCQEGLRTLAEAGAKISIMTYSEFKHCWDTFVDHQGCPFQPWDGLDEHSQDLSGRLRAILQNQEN

NCC[C@H](O)C(=O)N[C@H]1C[C@@H](N)[C@@H](O[C@H]2O[C@@H](CN)[C@@H](O)[C@@H](O)[C@@H]2N)[C@@H](O[C@H]2O[C@@H](CO)[C@@H](O)[C@@H]2O)[C@@H]1O
inactive: Potency (CP260) | Potency (GB4) | Potency (W2)

C=C1C/C(=C\C)C(=O)O[C@@H]2CCN3CC=C(COC(=O)[C@@]1(C)O)[C@H]23
inactive: Potency [1]

CN[C@@H](C)[C@H]1CC[C@@H](N)[C@@H](O[C@@H]2[C@@H](O)[C@@H](O[C@H]3OC[C@@](C)(O)[C@@H](NC)[C@@H]3O)[C@H](N)C[C@@H]2N)O1 (tested in a mixture with another compound)
inactive: Potency (CP260) | Potency (GB4) | Potency (W2)

CCC[C@@](C)(COC(N)=O)COC(=O)NC(C)C
inactive: Potency [1]

C[C@@H]1O[C@H](O[C@@H]2C=C3CC[C@H]4[C@@H](CC[C@]5(C)[C@@H](c6ccc(=O)oc6)CC[C@]45O)[C@@]3(C)CC2)[C@@H](O)[C@H](O)[C@@H]1O
inactive: Potency (CP260) | Potency (GB4) | Potency (W2)

COc1cc2c(cc1O)C[C@H]1c3c(cc(O)c(OC)c3-2)CCN1C
inactive: Potency [1]

CC(C)N(CC[C@@](C(N)=O)(c1ccccc1)c1ccccn1)C(C)C
inactive: Potency (CP260)

COc1cc(N)c(Cl)cc1C(=O)N[C@@H]1CN2CCC1CC2
inactive: outcome [2] | Potency (CP260) | Potency (GB4)

CCN[C@]1(c2cccs2)CCCCC1=O
inactive: Potency (CP260)

CN(C)[C@@H]1C(=O)C(C(N)=O)=C(O)[C@]2(O)C(=O)C3=C(O)c4c(O)ccc(Cl)c4[C@](C)(O)[C@H]3C[C@@H]12
inactive: Potency (GB4) | Potency (W2)

CNC(=O)N(C)c1nnc(C(C)(C)C)s1
inactive: Potency [3] | outcome [4] | outcome [5] | outcome [6] | Potency [8] | outcome [9] | activity change % (negative = inhibition) [10] -7.26% | Potency [11] | activation [12] -0.0908% | activation [13] 3.03% | max response [14] -3.93% | Potency [15] | max response [16] 4.69%
-5.03%: max response [7]

c1cncc([C@H]2CCCCN2)c1
inactive: outcome [2]
active: Potency [1] 5.01 µM

N[C@H]1C[C@H]1c1ccccc1
inactive: Potency (GB4) | Potency (W2)

C[C@@]12CC[C@H](O)C[C@@H]1CC[C@H]1[C@@H]2C[C@@H](O)[C@]2(C)[C@@H](C3=CC(=O)OC3)CC[C@]12O
inactive: Potency [1]

O=C1C=C2C=C[C@H]3C[C@@]2(O1)[C@H]1CCCCN31
inactive: Potency [1]

COc1nc(NC(C)C)nc(NC(C)C)n1
inactive: Potency [3] | outcome [4] | outcome [5] | outcome [6] | Potency [8] | outcome [9] | activity change % (negative = inhibition) [10] 0.677% | Potency [11] | activation [12] -2.09% | activation [13] -1.56% | outcome [17] | Potency [15] | max response [16] -2.09%
21.4%: max response [7]

CC(C)N1C(=O)c2ccccc2NS1(=O)=O
-6.21%: max response [7]
inactive: Potency [3] | outcome [4] | outcome [5] | Potency [8] | outcome [9] | activity change % (negative = inhibition) [10] -1.01% | Potency [11] | activation [12] -0.185% | max response [14] -0.187% | outcome [17] | max response [16] -1.76%

CNc1ccc(C(=O)CC(O)CCC(C)C2OC(=O)CC(O)CC(=O)CC(O)CC(O)CC(O)CC(O)CC3(O)CC(O)C(C(=O)OC)C(CC(O[C@@H]4OC(C)C(O)C(N)C4O)/C=C/C=C/C=C/C=C/C=C/C=C/C=C/C2C)O3)cc1 (some centres undefined)
inactive: Potency (GB4) | Potency (W2)

CNC(=O)Oc1cccc2c1OC(C)(C)O2
inactive: Potency [3] | outcome [4] | outcome [5] | outcome [6] | Potency [8] | activation [12] -0.841% | activation [13] 1.33% | outcome [17] | Potency [15] | max response [16] 2.1%
-5.16%: max response [7]

CC(C)Nc1nc(Cl)nc(NC(C)C)n1
inactive: Potency [3] | outcome [4] | outcome [5] | outcome [6] | Potency [8] | outcome [9] | activation [13] 0.683% | outcome [17] | Potency [15] | max response [16] -1.62%
7.09%: max response [7]

C=CC1CN2CCC1CC2C(OC(=O)OCC)c1ccnc2ccc(OC)cc12 (centres undefined)
active: Potency (CP260) 10 µM | Potency (GB4) 4.78 µM | Potency (W2) 2.13 µM

O=C(O)COc1cc(Cl)c(Cl)cc1Cl
inactive: outcome [6] | Potency [8] | activity change % (negative = inhibition) [10] 7.44% | activation [13] 0.686% | max response [14] -1.8% | outcome [17] | Potency [15] | max response [16] -2.98%
28.5%: max response [7]

O=C1C=C2C=CC3C[C@@]2(O1)C1CCCCN31 (some centres undefined)
active: Potency (CP260) 6.31 µM | Potency (W2) 7.57 µM

O=C1CCCC2[C@@H]3CCCN4CCC[C@@H](CN12)C34 (some centres undefined)
inactive: outcome [2]
